VP16 counter: Gal4-VP16 reporter inhibition counter-screen; 310,000 tested, 3.5% active; Drosophila S2 Gal4-VP16 UAS-luciferase, luminescence, 20 h; Potency, µM (doses to about 53.6 µM), inactives show top-dose activity, negative = inhibition, most hits filed as inhibitors;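 further: Gal4-VP16 expression switched on by copper sulfate through the metallothionein promoter; potency means the concentration at half of the fitted maximal effect; on the % scale 0 is the no-effect control and ±100 the full control effect; nearly all actives have a fitted effect of over 50% in size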
CtBP-E1A inh: CtBP/E1A binding inhibition; AlphaScreen GST-E1A/His-CtBP binding, 1536-well; hits give low values; activity change, % (concentration not given with the values); 340,000 tested, 0.49% active; AID 651724; in the data active means activity change below about -65%; inconclusive means mostly about -30% to -63%; further: on the % scale 0 is the no-effect control and ±100 the full control effect
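In 5 uL wells, 23 nL compound meets equimolar GST-E1A and His-CtBP (5X stock 125 nM each) for 2 h, 37 °C. Beads (5X, 50 ug/mL) then 1 h, 37 °C, dark.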
MBNL1-CUG inh: MBNL1-poly(CUG) RNA binding inhibition; 280,000 tested, 0.036% active; Potency, µM (top dose mostly 57.5 µM), without a hit: at the highest dose activity change, negative = inhibition, hits mostly inhibitors; AID 2675; Q9NR56; TR-FRET MBNL1-His/biotin-(CUG)12 binding, 665/545 ratio; active means well fitted inhibition curve with a large enough effect in the signal ratio, with a control signal flat, not every such curve was filed as active; inconclusive means small, poorly fitted or top-dose-only effect, or effect the other way, or a change in a side signal; inactive means no such curve, though single readings can be large or run the other way; the % refers to the signal ratio; further: potency means the concentration at half of the fitted maximal effect; on the % scale 0 is the no-effect control and ±100 the full control effect
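Ratiometric TR-FRET (665 over 545 nm, excitation 340 nm) tracks disruption of MBNL1-His/biotin-(CUG)12 complex after 60 min at room temperature, with compounds at 92 nM to 58 uM final.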
CBFb RUNX1 block: CBF-beta/RUNX1 interaction disruption. AID 1477. Potency, µM (titrated, usually from 59.8 µM), for inactives: top-dose activity, negative = inhibition, usual class: inhibitors. Q01196+Q13951. 230,000 tested, under 10 active. AlphaScreen CBFb-His/RUNX1-biotin binding, biochemical; further: % of control where 0% means no effect
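Read-out: AlphaScreen. Format: His-CBF-beta with biotinylated RUNX1 (30 nM each) preincubated 20 min, compound 15 min, Ni-chelate plus streptavidin beads 90 min; room temperature throughout.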
Six1-Eya2 blk: inhibitors of human Six1/Eya2 interaction. Q15475+O00167. AlphaScreen GST-Six1/His-Eya2 binding, biochemical; hits give low values. activity change, % (no concentration beside the values). 360,000 tested, 0.56% active; in the data active means activity change below about -65%; inconclusive means mostly about -30% to -63%; further: on the % scale 0 is the no-effect control and ±100 the full control effect
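Homogeneous AlphaScreen proximity assay pairing GST-Six1 with His-tagged Eya2 (added as 5X mix: 250 nM and 500 nM) in 50 mM Tris pH 8.0, 300 mM NaCl, 1 mM TCEP. Glutathione donor and nickel acceptor beads; 1 h, 37 °C, dark.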
RORg inh: ROR gamma (mouse) transcription inhibition | Drosophila S2 Gal4-RORgamma UAS-luciferase reporter, 20 h | 310,000 tested, 5.4% active | P51450 | AID 2551 | Potency, µM (highest dose often 53.6 µM), inactives show at the highest dose activity change, negative = inhibition, most hits filed as inhibitors; further: potency means the concentration at half of the fitted maximal effect; on the % scale 0 is the no-effect control and ±100 the full control effect; nearly all actives have a fitted effect of over 60% in size
Target sequence (P51450 whole entry, looked up, the tested form may be a part): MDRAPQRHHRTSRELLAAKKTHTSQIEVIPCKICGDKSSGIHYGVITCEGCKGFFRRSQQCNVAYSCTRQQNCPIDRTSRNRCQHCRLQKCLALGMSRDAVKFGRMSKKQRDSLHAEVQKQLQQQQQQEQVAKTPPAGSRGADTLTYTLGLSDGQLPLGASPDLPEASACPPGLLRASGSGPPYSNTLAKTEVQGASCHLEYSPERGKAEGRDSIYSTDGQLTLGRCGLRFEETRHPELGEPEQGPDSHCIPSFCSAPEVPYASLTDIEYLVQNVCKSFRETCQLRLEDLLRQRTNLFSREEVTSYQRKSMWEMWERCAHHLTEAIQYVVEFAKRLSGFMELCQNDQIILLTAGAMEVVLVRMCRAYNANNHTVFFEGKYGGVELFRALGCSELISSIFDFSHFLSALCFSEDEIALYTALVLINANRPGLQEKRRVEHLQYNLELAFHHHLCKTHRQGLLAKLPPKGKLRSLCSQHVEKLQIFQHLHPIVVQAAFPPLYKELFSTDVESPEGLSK
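Read-out: Photinus luciferase luminescence; inhibitors lower reporter signal. Insect Schneider cells with Gal4-ROR gamma fusion under metallothionein promoter, UAS reporter; 700 uM final copper sulfate induction, 20 hr, ambient temperature.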
Numbers without * were called inactive; u = inconclusive; x = no result shown; [ ] = dose if it differs, or a comment. The list is not random: actives were taken first. Their share in the collection is about 5.5%. Unless noted, the call rests on the fitted dose curve; in most records, active means well fitted curve in the direction sought with a large enough effect; inconclusive means small, poorly fitted or top-dose-only effect, or another doubt; inactive means no such curve, though single readings can be large; an effect the other way counts as inactive or inconclusive.

SMILES	VP16 counter	CtBP-E1A inh	MBNL1-CUG inh	CBFb RUNX1 block	Six1-Eya2 blk	RORg inh
Cc1ccc(Cn2c(=S)[nH]c3ccccc3c2=O)cc1	6.3µM*	4	11%	x	4	4µM*
CCCSc1nnc(Sc2nnnn2-c2ccccc2)s1	-28%	3	-6%	18%	6	1.6µM*
COc1ccc(Cl)cc1NC(=O)CC1S/C(=N/N=C2CCCCCC2)NC1=O (centres undefined)	5µM*	4	-5%	x	-8	3.5µM*
Clc1ccc(-c2cc(-c3nnc4n3CCCCC4)c3ccccc3n2)cc1	3.2µM*	-10	-9%	-7%	4	u
Cc1ccc(C)c(NC(=O)CN(C)C(=O)c2ccc(Cl)nc2)c1	7%	-7	2%	x	-8	5%
Fc1ccc(Sc2nc(-c3ccccc3)nnc2C(F)(F)F)cc1	7.1µM*	8	-2%	8%	2	5.6µM*
Cc1ccccc1-n1c(C)cc(/C=N/NC(=O)c2ccncc2)c1C	10µM*	1	14%	-7%	-14	2.8µM*
CCn1c(CSCc2ccccc2)n[nH]c1=S	u	10	-4%	1%	-5	4µM*
CCOc1ccccc1C(=O)NN1C(=O)CCC1=O	u	-3	-23%[11.5 µM]	4%	-10	6.3µM*
COc1ccc(-c2ccc(-c3noc(-c4cccc(OC)c4)n3)c(OC)n2)cc1	u	23	1%	8%	0	0.35µM*
CCOC(=O)[C@]12CCC=C1N(Cc1ccc3c(c1)OCO3)C(=O)[C@H](CC(=O)NCc1cccc(C(F)(F)F)c1)C2	x	-1	x	x	-5	x
C/C(=N\NC(=O)c1ccccc1[N+](=O)[O-])c1c(O)cc(C)oc1=O	6.3µM*	0	13%	-4%	18	3.2µM*
Cc1ccc(-c2c(C(=O)N/N=C/c3c[nH]c4ccccc34)nnn2-c2nonc2N)cc1	u	x	11%	x	-16	u
Cc1nnnn1/C(=C\c1ccccc1)C(=O)OCC(=O)NC(C)(C)C	20µM*	8	-13%	-1%	1	13µM*
CCCS(=O)(=O)NC(=O)C1(C)CCCN(C(=O)c2cncc(Br)c2)C1 (centres undefined)	x	3	x	x	-2	x
S=C(NCc1ccco1)Nc1ccc(Cl)c(Cl)c1	16µM*	0	6%	-2%	-6	13µM*
C=CCn1c(CCSCc2ccc(OC)c(C)c2)n[nH]c1=S	-16%	-2	-2%	1%	11	2.5µM*
CCNC(=O)C1(C)CCCN(CC(=O)c2ccccc2OC)C1 (centres undefined)	x	-4	x	x	-16	x
COc1cc(/C=C2\CCc3c2nc2ccccc2c3C(=O)O)cc(OC)c1OC	u	x	x	x	-21	10µM*
CC(c1n[nH]c(=S)n1-c1ccc(F)cc1)N1CCCCC1 (centres undefined)	u	5	-3%	15%	3	13µM*
O=C(/C=C/[C@H]1O[C@@H](n2ccc(=O)[nH]c2=O)[C@H](O)[C@@H]1O)N1CCN(Cc2ccc(F)cc2)CC1	x	1	x	x	4	x
COc1cc(/C=N/O)ccc1OCc1ccc(C(=O)O)cc1	4µM*	-3	14%	6%	-12	1µM*
COCOCCn1cc(CN2CCS(=O)(=O)N(Cc3ccc(-c4ccc(OC)c(OC)c4)cc3)C(CC(C)C)C2=O)nn1 (centres undefined)	x	3	x	x	-8	x
CCCC(=O)NNc1c2ccccc2nc2ccccc12	-35%	-13	x	-11%	-11	8%[10 µM]
O=C(N/N=C/c1c[nH]c2ccccc12)c1cccc([N+](=O)[O-])c1	u	-30	u	0%	-16	13µM*
C=CCNC(=S)/N=c1/ccccn1C	-3%	10	-5%	-1%	1	-14%
COc1ccccc1Cn1c(CCCO)nc2ccccc21	13%	5	-3%	-2%	12	-31%
